# Among all 130,000 compounds or so, about 1,200 (0.92%) were called active.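 The calls were made as follows: active = inhibition above the mean plus 3 SD, with well images judged a real hit on visual review (cut at about 60% in these data, passing the limit was not always enough); inconclusive = inhibition over the cutoff but images rejected on review; inactive = inhibition not above the cutoff.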 What follows is part of a selection rich in actives, with near analogues and random picks from the rest.
# Assay: inhibitors of insulin promoter-driven GFP, primary screen, imaging, TRM-6 cells (human fetal islet line), eGFP reporter, cell count (AID 1273;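 as to normalized cell count: cells exposed to compound for 48 h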)
# Details: at 2 µM, reporter expression induced with tamoxifen; inhibition: stronger effect = higher value; normalized cell count: measured here: cell count, toxicity
Structure (SMILES),inhibition,normalized cell count [%]
CCN(/N=C/c1ccc(N(C)C)cc1)c1nc2ccccc2[nH]1,86.7% (active),159
N/C(=N\OC(=O)N1c2ccccc2Sc2ccccc21)c1ccc(Br)cc1,79.3% (active),124
O=C(CSc1ccsc1[N+](=O)[O-])N1CCCCC1,-33.3% (inactive),80.7
Cc1cc(C)c2c(n1)nn1c(N3CCOCC3)cc(C)nc21,74.3% (active),60.7
Fc1ccccc1N=C1Nc2cccc3cccc1c23,88.9% (active),172
CCCCCN1CC(O)=C(c2ccccc2)C1=N,9.59% (inactive),61.8
Cc1ccc(OC(=O)CCC(=O)Nc2ccc(Br)cc2)cc1,-66.7% (inactive),102
Cc1ccc(NC(=O)C2(N3CCC3=O)CCCCC2)cc1,-35.7% (inactive),133
N/C(=N\OC(=O)Cc1ccccc1[N+](=O)[O-])c1ccc(Br)cc1,7.69% (inactive),129
COc1ccc(N2C(=O)/C(=C\c3ccco3)N=C2SCC(N)=O)cc1Cl,91.7% (active),75.5
COc1cc(NC(=O)c2cccs2)ccc1NC(=O)c1ccccc1Cl,20% (inactive),118
Cc1ccccc1NC(=O)c1nn(-c2ccc(F)c(F)c2)ccc1=O,25% (inactive),93.8
Cc1ccc(S(=O)(=O)NC(=O)COc2ccccc2C)cc1,81.2% (active),150
CSCC(NS(=O)(=O)c1ccc(C)cc1)C(=O)O (configuration not stated),-387% (inactive),83.3
Cc1nc(NC(=O)CN(C)S(=O)(=O)c2ccc(Cl)cc2)sc1C,80% (active),67.9
COc1ccccc1NC(=O)CC(NCCN(C)C)C(=O)O (configuration not stated),72.4% (active),43
COC(=O)Nc1c(C)n(C)n(-c2ccccc2)c1=O,13.9% (inactive),53.7
O=C(Cc1cccc2ccccc12)NCCC1=CCCCC1,-22.2% (inactive),92.7
NC(=O)Cc1nc2scc(-c3ccc(Cl)cc3)c2c(=O)[nH]1,5.88% (inactive),114

Structure (SMILES),inhibition,normalized cell count [%]
CS(=O)(=O)N1CCc2cc(C(=O)Nc3ccccc3)ccc21,43.6% (inactive),103
COc1cccc(N2CCN(C3CC(=O)N(c4ccc(Cl)cc4)C3=O)CC2)c1 (configuration not stated),30.8% (inactive),118
COCCCNC(=S)NNC(=O)C(O)(c1ccccc1)c1ccccc1,-89.5% (inactive),100
Cc1nnsc1C(=O)N/N=C/c1cccc(C(F)(F)F)c1,-86.7% (inactive),39.6
O=[N+]([O-])c1ccc(N2CCNCC2)cc1NCc1cccnc1,66.7% (active),150
O=C(CCN1CCN(C/C=C/c2ccccc2)CC1)Nc1cccc(F)c1,-57.1% (inactive),154
CCSc1sc(CC)cc1C=O,57.1% (inactive),96.8
S=C(Nc1ccc2c(c1)OCO2)N1CCCC1,-79% (inactive),73.4
O=C(c1ccccc1)N1CCN(c2ccc([N+](=O)[O-])c(NCc3ccco3)c2)CC1,-9.68% (inactive),122
CN(C)/C=C(/C(=O)c1ccccc1Cl)S(C)(=O)=O,75% (active),84.2
Cc1cc(C#N)c(SCC(N)=O)nc1-c1ccc(F)cc1,14.3% (inactive),121
NC(=O)c1ccc(CN2CCC(Cc3ccccc3)CC2)cc1,-347% (inactive),40.1
CCOC(=O)Cn1nnnc1C,26.7% (inactive),95.5
O=C(COc1cccc2ccccc12)Nc1cc(S(=O)(=O)N2CCOCC2)ccc1N1CCOCC1,11.1% (inactive),67.5
Cc1nc2scc(-c3cccs3)c2c(=O)n1N,9.8% (inactive),105
CCC(=O)N1CCC(C(N)=O)(N2CCCCC2)CC1,33.3% (inactive),108
Cn1c(=O)n(CCc2ccccc2)c(=O)c2c1nc1n2CCCN1c1ccccc1,-196% (inactive),86.5
COc1cc(C(=O)Nc2nccs2)cc(OC)c1OC,-25.3% (inactive),97.1
COCc1cc(C(C)=O)ccc1OC,30.8% (inactive),97.5

Structure (SMILES),inhibition,normalized cell count [%]
O=C(CSc1nnnn1-c1ccc2c(c1)CCC2)Nc1ccc2c(c1)OCCO2,28.6% (inactive),88.2
Cc1c(Nc2nc3ccccc3nc2NS(=O)(=O)c2cccs2)c(=O)n(-c2ccccc2)n1C,75% (active),38.1
COc1cc(C(=O)NCc2ccc(-n3cccc3)cc2)cc(OC)c1OC,46.1% (inactive),69
Cc1ccc(C(=O)Cn2cccn2)cc1,-62.5% (inactive),90.7
CCCCNC(=O)N1CCN(S(C)(=O)=O)CC1,-42.9% (inactive),86.1
COc1cccc(NC(=O)c2ccc(Cn3cc([N+](=O)[O-])cn3)o2)c1,-11.1% (inactive),79.5
Cc1ccsc1CNn1cnnc1SCc1ccccc1F,86.5% (active),28.9
Cc1nnsc1C(=O)Nc1cccc(Cl)c1C,50% (inactive),71.6
Cc1ccc(-n2cc(CN(C)Cc3nccn3C)c(-c3cccc(C)c3)n2)cc1,41.7% (inactive),124
CC(NC(=S)NC1CCCCC1)C(c1ccccc1)N1CCOCC1 (configuration not stated),-38.9% (inactive),111
CCOC(=O)c1sc(NC(=O)CSc2nc(O)c(Cc3ccccc3)c(=O)[nH]2)nc1C,-50% (inactive),56.7
COCCNC(=S)N1CCC(NC(=O)C23CC4CC(CC(C4)C2)C3)CC1,21.4% (inactive),106
O=C(C1CCCO1)N1CCN(C(=S)NC2CC2)CC1 (configuration not stated),-29.4% (inactive),80.6
CN(C)c1nccc(NCc2ccccc2)c1C#N,40.5% (inactive),140
Cc1cc([N+](=O)[O-])ccc1NC(=O)c1ccc(NC(=O)C(C)C)cc1,30% (inactive),120
CC(O)c1cccc(NC(=O)Cc2cccc3ccccc23)c1 (configuration not stated),-38.9% (inactive),41
COc1cccc(NC(=O)C2CCCN2C(=O)OCc2ccccc2)c1 (configuration not stated),-34.4% (inactive),106
COc1ccccc1N(C)S(=O)(=O)c1ccc(Cl)c(C(=O)N2CCC(C(N)=O)CC2)c1,18.2% (inactive),83.5

# — PubChem BioAssay AID1273 (Columbia University Molecular Screening Center, 2008)
